# SUMO Mot1 rescue = yeast Mot1-301 growth rescue at high temperature, primary screen, SUMOylation pathway inhibitor project, S. cerevisiae, ATP luminescence, 38.5C; S. cerevisiae Mot1-301 growth rescue; percent above DMSO median, 100 means doubled; growth rescue, % at 18.8 µM; 1% of 320,000 active;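 active = every valid replicate shows activation above 250% relative to neutral control wells; inactive = the rest, any valid replicate at or below 250%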;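 note: OY570 slx delta 5 strain wells were the positive control but not used for scaling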
# ATG4B inh = ATG4B protease inhibitors, primary screen, biochemical, fluorescence, uHTS. Cysteine protease ATG4B (Homo sapiens), Q9Y4P1. 0.51% of 340,000 active. inhibition, % at 8.33 µM. ATG4B cleavage of LC3-PLA2, NBD-HPC fluorescence, 1 h; in the data active = inhibition above about 40%
# FAS TE block = FAS thioesterase domain inhibitors, primary screen, biochemical, fluorescence intensity, uHTS. Fatty acid synthase (Homo sapiens), P49327. recombinant FAS-TE, OMFH fluorogenic substrate, fluorescence endpoint. inhibition, % at 15 µM. 0.67% of 360,000 active;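 active = compounds whose normalised, plate-corrected inhibition of enzyme fluorescence in the single-dose primary screen is 50% or more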;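 note: 0% = DMSO with enzyme and 100% = substrate without enzyme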
# NadD inh = inhibitors of S. aureus NadD, primary screen, biochemical, colorimetric, uHTS | Nicotinate-nucleotide adenylyltransferase NadD (Staphylococcus aureus N315) | AID 602399, 2012 | inhibition, % at 20 µM | purified NadD enzyme, colorimetric absorbance read-out | 0.78% of 360,000 active; in the data active = inhibition above about 26%
# Calb FLC = C. albicans growth inhibition with fluconazole, primary screen, CaCi-2 strain, Alamar Blue fluorescence. growth inhibition, % (test concentration not listed). 0.57% of 300,000 active. C. albicans CaCi-2 (fluconazole-resistant clinical isolate) + fluconazole, 48 h;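 active = growth inhibition above about 58% in most replicates, limit read from the data, passing the limit was not always enough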;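 note: all wells also contain fluconazole at 8 µg/ml as a sub-toxic cotreatment; 0% = median of DMSO wells and 100% = median of geldanamycin control wells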
# * marks the source's active call; other numbers are inactive results; nt = not tested or not shown; ! = repeats disagree. The list is not random: actives were taken first. Their share in the collection is about 3.1%.
SMILES,SUMO Mot1 rescue,ATG4B inh,FAS TE block,NadD inh,Calb FLC
CC(C(=O)N1c2ccc(F)cc2CCC1C)N1C(=O)c2ccccc2C1=O (configuration not stated),262.2*,0.7,-3.4,1.3,6.2
COc1ccc2cc3cc(C(=O)N4CCN(C5CCCCC5)CC4)oc3nc2c1,-5.3,9.7,0.2,4.8,7.3
COc1ccc(S(=O)(=O)NCCc2cn3nc(C)c(C)nc3n2)cc1C,-4.7,9.6,-3.1,-3.3,-0.8
CCCCN(CC)CCCNC(=S)Nc1ccc2nc3n(c(=O)c2c1)CCCCC3,-1.1,1.2,-3.5,-6.3,-1.0
COc1cc(/C=C2\SC(=Nc3ccc(Cl)c(C(=O)O)c3)NC2=O)c(Br)c(Br)c1O,8.6,33.6,-18.4,69.6*,-2.3
CCCCOC(=O)c1ccc(N=Nc2c(C)c(C#N)c(O)[nH]c2=O)cc1,-13.6,-10.8,33.8,51.6*,18.0
Nc1nc(C(F)(F)F)c(Br)c(=O)n1N,-13.0,-4.9,-7.8,-4.4,-1.8
CC(C)CCOC(=O)C1C(c2ccccc2)C(C(=O)O)C1c1ccccc1 (configuration not stated),227.8,-1.3,-5.3,0.6,93.1*
N=C(N)c1ccc(/C=C/c2ccc(C(=N)N)cc2O)cc1,-9.3,-2.4,-9.6,-10.1,94.7*
CSc1ccc(S(=O)(=O)N2CCC(C(=O)NCC3CCCO3)CC2)cc1 (configuration not stated),25.1,-1.4,-1.3,3.8,7.6
Cc1cccc(C)c1NS(=O)(=O)c1ccc(-c2cnc(C3CC3)o2)cc1,nt,12.1,17.9,-10.4,0.1
OCc1ccc(O)c2ncccc12,-19.5,-7.5,-4.8,5.9,106.8*
O=[N+]([O-])c1cc(CN2CCCC2)c2cccnc2c1O,-6.7,18.5,-3.3,74.4*,nt
COc1ccc(C2=C(C=O)Cc3ccccc3O2)cc1,339.8,4.5,23.8,-6.9,-2.7
COc1cc(C2Nc3cccc4cccc(c34)N2)ccc1O,-14.7,-16.3,10.6,59.1*,-10.0
Cc1ccccc1NC(=O)CSc1nnc(C2CC2)n1CC1CCCO1 (configuration not stated),-10.6,1.4,-3.5,-9.3,-10.6
Cc1cccnc1NC(=O)CSc1ccc2c(c1)OCCO2,-23.0,6.7,-2.1,-2.8,nt
OCC[C@H]1C[C@H](O)[C@@H](O)[C@@]2(CCCO2)O1,-6.3,1.0,-7.0,-4.0,-1.2
Cc1ccc(-n2nnnc2CNC(=O)c2ccc3c(c2)OCO3)cc1C,329.5*,-8.4,-2.8,-1.9,-1.2
COc1ccc(-c2nnc(NC(=O)c3ccc(S(=O)(=O)N4CCCc5ccccc54)cc3)o2)cc1,4.4,11.1,15.6,86.5*,101.3*
C#CC(=O)CC1(CN(Cc2ccccc2)C(=O)OC(C)(C)C)CCCCC1,nt,-0.7,23.3,8.2,nt
COc1ccc(NS(=O)(=O)c2ccc(-n3nnc4ccccc43)c([N+](=O)[O-])c2)cc1,-3.1,-5.7,23.4,2.7,11.6
Cc1cccc(-n2nc(C(=O)c3ccco3)cc(-c3nc4ccccc4[nH]3)c2=N)c1,-18.2,6.2,25.6,16.7,97.3*
CCOCCn1c(=O)c2c(nc3n2CC(C)CN3Cc2ccccc2)n(C)c1=O (configuration not stated),20.4,-0.5,-2.1,0.8,-0.1
COc1ccc(CCn2c(O)cc3nn(-c4nc5ccccc5s4)c(=O)c-3c2C)cc1,-16.8,13.1,6.3,72.7*,7.0
SMILES,SUMO Mot1 rescue,ATG4B inh,FAS TE block,NadD inh,Calb FLC
Cc1cc(C)nc(NS(=O)(=O)c2ccc(NC(=O)COc3ccccc3)cc2)n1,2.4,-9.0,-2.2,4.0,79.5*
Cc1ccc(-c2nnc(SCC(=O)N/N=C/c3ccc(C(=O)O)cc3)n2C2CCCCC2)cc1,2.6,10.6,0.0,4.3,6.0
COc1ccc(OC)c(-n2c(CN3CCC(C(N)=O)CC3)nc3ccccc3c2=O)c1,9.3,-8.2,-6.0,-0.7,117.3*
CC(C)C[C@H]1COc2cccc(N3CCC[C@H]3CO)c2S(=O)(=O)N1,nt,nt,-9.3,-2.3,nt
CCOc1ccc(CCN2C(=O)C(=O)N([C@@H](Cc3ccccc3)CN3CCC[C@H]3CN3C(=O)C(=O)NC[C@@H]3Cc3ccccc3)C[C@@H]2Cc2ccccc2)cc1,nt,nt,21.8,27.4,nt
CC(C)(C)c1ccc(SCC(N)=O)cc1,-0.1,5.4,-2.5,0.6,80.8*

# Assay outcomes deposited in PubChem BioAssay by several laboratories.
